# Paper PMC4336329 (PLoS ONE, 2015)
# Hit rate of the full screen: of about 310,000 compounds, about 14,000 (4.5%) showed an effect of 50% or more. Effects have a minus sign here. The sample as a whole holds a higher share of strong results than the screen did.
# Target: human ether-à-go-go-related gene (hERG) potassium channel (human, UniProt Q12809)
# Assay: primary screen, population patch clamp on CHO cells stably expressing hERG; higher = less effect of the substance
# 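Also: peak tail current of the secondary pulse compared with the same well before compound.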
# Sequence of human ether-à-go-go-related gene (hERG) potassium channel (Q12809 whole entry, looked up): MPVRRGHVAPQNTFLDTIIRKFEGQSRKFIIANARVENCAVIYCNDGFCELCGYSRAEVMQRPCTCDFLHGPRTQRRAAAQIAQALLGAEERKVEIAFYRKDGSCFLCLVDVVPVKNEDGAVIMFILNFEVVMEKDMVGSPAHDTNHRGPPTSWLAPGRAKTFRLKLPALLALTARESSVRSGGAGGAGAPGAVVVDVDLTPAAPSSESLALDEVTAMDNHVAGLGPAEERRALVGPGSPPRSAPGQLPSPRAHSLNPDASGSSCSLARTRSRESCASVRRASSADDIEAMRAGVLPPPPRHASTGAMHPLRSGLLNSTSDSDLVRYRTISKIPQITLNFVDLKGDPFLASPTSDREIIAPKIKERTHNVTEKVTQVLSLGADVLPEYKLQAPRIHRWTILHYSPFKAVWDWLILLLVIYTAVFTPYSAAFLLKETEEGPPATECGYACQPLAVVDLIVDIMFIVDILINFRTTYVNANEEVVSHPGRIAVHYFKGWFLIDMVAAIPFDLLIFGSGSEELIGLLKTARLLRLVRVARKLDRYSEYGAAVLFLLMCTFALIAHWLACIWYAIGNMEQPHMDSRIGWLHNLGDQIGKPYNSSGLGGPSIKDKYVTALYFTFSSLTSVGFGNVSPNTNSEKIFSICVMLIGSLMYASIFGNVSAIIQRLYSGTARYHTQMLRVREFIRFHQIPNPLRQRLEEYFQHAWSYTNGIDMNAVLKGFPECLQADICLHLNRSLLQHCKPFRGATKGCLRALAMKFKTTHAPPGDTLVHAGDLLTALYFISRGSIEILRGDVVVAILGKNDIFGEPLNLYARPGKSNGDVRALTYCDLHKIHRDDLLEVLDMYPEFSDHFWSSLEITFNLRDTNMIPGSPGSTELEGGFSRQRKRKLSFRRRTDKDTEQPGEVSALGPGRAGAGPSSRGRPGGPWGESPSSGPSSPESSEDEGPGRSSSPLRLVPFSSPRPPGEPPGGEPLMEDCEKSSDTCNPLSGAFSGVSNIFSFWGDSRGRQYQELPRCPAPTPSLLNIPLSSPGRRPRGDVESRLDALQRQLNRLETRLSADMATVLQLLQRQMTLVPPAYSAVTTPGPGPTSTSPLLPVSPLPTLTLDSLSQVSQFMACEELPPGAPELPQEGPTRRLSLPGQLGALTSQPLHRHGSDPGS
row,Structure (SMILES),"hERG current change (%, negative = inhibition) at 10uM [%]"
1,CCOc1cc2[nH]c(=S)n(CCCOC)c(=O)c2cc1OCC,-12.1
2,CC(C)n1c(-c2ccco2)csc1=Nc1cccnc1,-10.3
3,COc1ccc(CCN=C(N)NS(=O)(=O)c2ccccc2)cc1OC,19.5
4,CC1CC(C#N)N(N(C)C)C1=C(C#N)C#N (stereo not shown),11.3
5,CCc1nnc(NC(=O)CSc2nnc(CNc3cccc(C)c3)n2-c2ccccc2)s1,3.35
6,CCOCCCn1c(=N)c(S(=O)(=O)c2ccccc2)cc2c(=O)n3cc(C)ccc3nc21,-19.1
7,Cc1ccc(-n2nc3c(N4CCC(C(=O)N5CCC(C(N)=O)CC5)CC4)nnc(C)c3c2C)cc1,12
8,CC(C)Oc1ccc(CN2CCC(n3nccc3NC(=O)c3cccnc3)CC2)cc1,-70.4
9,O=C(O)[C@@H](c1ccccc1)N1Cc2ccccc2C1=O,17.2
10,COc1ccc(CC2(CO)CCN(S(=O)(=O)N(C)C)CC2)cc1,9.82
11,CCOc1ccc(CN2CCN(Cc3ccc4cc(F)ccc4n3)CC2CCO)cc1 (stereo not shown),-75.7
12,S=C(NC1CCCC1)N1CCN(c2ncccn2)CC1,-19.3
13,COc1ccc(CC(=O)NC2CC(C)(C)NC(C)(C)C2)cc1OC.Cl,16.9
14,Cc1ccc(C(=O)Nc2nc3ccccc3c(=O)s2)cc1,15.9
15,O=C(CN1CCN(Cc2ccc(F)cc2)CC1)Nc1nc2ccccc2s1,-69.3
16,CC(C)(C)OC(=O)N1CCC(c2c(C(=O)N3CCN(C4CCCCC4)CC3)cnn2-c2ccc(F)cc2)CC1,-55.5
17,COCCCNc1oc(-c2cccs2)nc1S(=O)(=O)c1ccc(C)cc1,-15.2
18,CN(Cc1ccccc1)Cc1c[nH]c2ccccc12,-16.5
19,COc1ccc(-c2nn(CCC#N)cc2C(=O)Nc2cccc(C(=O)O)c2)cc1OC,20.9
20,CCCCCC(=O)N1CCN(CCN=CC2=C(O)CC(c3cccs3)CC2=O)CC1 (stereo not shown),-106

row,Structure (SMILES),"hERG current change (%, negative = inhibition) at 10uM [%]"
1,Cc1ccc(CN2CCN(CC(=O)N=Nc3c(O)[nH]c4ccccc34)CC2)cc1,-73.5
2,COc1ccc(-n2c(Cc3cc(=O)[nH]c(=O)[nH]3)nnc2SCC(=O)Nc2cc(C(F)(F)F)ccc2Cl)cc1,-3.73
3,O=C(N1CCN(c2ccccc2)CC1)C1(S(=O)(=O)c2ccc(Cl)cc2)CC1,-42.1
4,Cn1nnc(NC(=O)c2ccc3ccccc3c2)n1,5.99
5,Cc1ccc(NC(=O)/C(=C/c2cccs2)NC(=O)c2ccco2)cc1,6.71
6,Cc1ccc(-n2ncc3c2CC(C)(C)CC3NC(=O)c2ccccn2)cc1 (stereo not shown),-73.7
7,COc1ccc(NC(=O)Cn2nnc(C(=O)NCc3ccc4c(c3)OCO4)c2N)cc1,18.4
8,CCN(CC)CCCNC(=S)N(Cc1cccnc1)Cc1cc2cccc(C)c2[nH]c1=O,-1.68
9,CCc1ccccc1NC(=S)N(CCCN1CCOCC1)Cc1ccccn1,-25.8
10,Cc1nnc(NC2=NCCC2)o1,3.71
11,CCc1ccc(OCC(O)CN2CCN(c3ccccn3)CC2)cc1.Cl (stereo not shown),-67.4
12,O=C(c1ccccc1)N1CCN(C2c3cccc4cccc(c34)C2NS(=O)(=O)c2ccccc2)CC1 (stereo not shown),-21.9
13,[O-][n+]1c2ccccc2c2n1CCN1CCOC21c1ccc(Cl)cc1 (stereo not shown),-42.3
14,N#CCCn1cc(C(=O)Nc2ccc(C(=O)O)cc2)c(-c2cccs2)n1,21
15,CN1/C(=C/C=N/n2cnnc2)C(C)(C)c2ccccc21,-1.92
16,CN1CCN(CCCNC(=O)c2ccc3c(=O)n(CCc4ccccc4)c(=O)[nH]c3c2)CC1,15.3
17,O=C(CN1CCN(Cc2ccccc2Cl)CC1)N=Nc1c(O)[nH]c2ccccc12,-61.3
18,CCCCn1c(SCC(=O)NC(C)(C)C)nnc1-c1ccco1,-1.57
19,Cc1ccc(CSCCNC(=O)c2ccc(C)cc2)cc1,19.1
20,CC[C@H]1CC2CN3CCc4c([nH]c5ccccc45)C(C(=O)OC)(C2)C13.Cl (stereo partly shown),-2.97

row,Structure (SMILES),"hERG current change (%, negative = inhibition) at 10uM [%]"
1,O=C(Nc1nnc(C2=COCCO2)o1)c1cccc(F)c1,16.7
2,COc1cccc(Cn2cccc(NC(=O)Nc3cccc(C#N)c3)c2=O)c1,6.1
3,COc1ccc(/C=C2\CCCCC2=O)cc1,-6.19
4,O=C(O)c1cccc(Nc2ncnc3ccc(Br)cc23)c1,-1.55
5,COc1cc(NC(=O)C/C(C)=N/NC(=O)C2CCCCC2)c(OC)cc1Cl,9.28
6,CC(=O)c1ccc(N2CCN(C(=O)C3(S(=O)(=O)c4ccc(Cl)cc4)CC3)CC2)cc1,-51.8
7,COc1ccc(-c2csc(-c3cccs3)n2)c(OC)c1,15.8
8,Cc1cccn2c(=O)c(C=NCc3ccccc3)c(NCCO)nc12,0.417
9,COc1ccccc1CN1Cc2cccc3c2[C@@H](CC1=O)[C@H](O)[C@H](O)C3,4.43
10,CCc1ccc2oc(-c3ccc(OC)cc3)cc(=[NH+]c3c(C)n(C)n(-c4ccccc4)c3=O)c2c1.F[B-](F)(F)F,-71.7
11,CCOc1ccc(N2CC(C(=O)N3CCN(C(=O)c4ccco4)CC3)CC2=O)cc1 (stereo not shown),-63.4
12,COc1ccc(CC(=O)N/N=C/c2cccn2-c2ccc([N+](=O)[O-])cc2)cc1OC,-37.9
13,O=C(Nc1nnc(-c2ccncc2)s1)Nc1ccccc1F,14.2
14,O=C(c1cc2ccccc2o1)N1CCN=C1SCc1cccc(F)c1,-7.82
15,Cc1ccc(S(=O)(=O)N(CC2CO2)c2cc(Cl)ccc2Cl)cc1 (stereo not shown),-6.93
16,COC(=O)c1ccccc1NC(=O)COC(=O)c1cccnc1,6.42
17,CC(C)Oc1cccc(C(=O)Nc2ccc(N3CCN(S(C)(=O)=O)CC3)cc2)c1,-0.708
18,C#CCN(C(=O)c1ccc(OC)c(OC2CCN(C(C)C)CC2)c1)C1CCCCC1,-46.4
